# According to PubChem BioAssay (NCI):
# This is part of a sample that, as a whole, favours compounds with a hit. Of some 79,000 tested, about 15% had one in any assay. Unmarked numbers belong to inactive results. The source made the active and inactive calls. No stated cut-off is given here; in the data, active means growth inhibition above about 70%; inactive means the rest.
# Columns and labels:
# [1] = NCI Yeast Anticancer Drug Screen. Data for the rad50 strain (AID 155);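 further: 0% = growth of vehicle-only cultures of the same strain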; details: S. cerevisiae rad50 strain growth inhibition, hits give high values
# Outline: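 Compounds were tested on a yeast strain with an engineered DNA damage repair alteration; the reported value is growth inhibition normalised to vehicle treatment.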
# [2] = NCI Yeast Anticancer Drug Screen. Data for the mec2-1 strain (AID 157); details: S. cerevisiae mec2-1 strain, hits give high values
# Outline: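 Vehicle-treated cultures served as reference for growth inhibition of compound-exposed mec2-1 yeast.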
# [3] = NCI Yeast Anticancer Drug Screen. Data for the sgs1 mgt1 strain (AID 161);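 further: 0% = growth of cultures given vehicle only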; details: S. cerevisiae sgs1 mgt1 strain, hits give high values
# Outline: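 Genetically altered yeast, compound exposure, growth inhibition relative to vehicle.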
# [4] = NCI Yeast Anticancer Drug Screen. Data for the cln2 rad14 strain (AID 165);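 further: 0% = growth equal to vehicle treated cultures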; details: S. cerevisiae cln2 rad14 strain, hits give high values
# Outline: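 Each compound was tested on cln2 rad14 yeast. Inhibition of growth was calculated against vehicle-exposed controls.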
# [5] = NCI Yeast Anticancer Drug Screen. Data for the bub3 strain (AID 167); details: S. cerevisiae bub3 mutant strain, hits give high values
# Outline: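 Growth of a checkpoint-deficient yeast mutant is measured after compound exposure. Values represent inhibition relative to vehicle.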
# [6] = NCI Yeast Anticancer Drug Screen. Data for the mlh1 rad18 strain (AID 175); details: S. cerevisiae mlh1 rad18 strain growth inhibition, hits give high values
# Outline: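 Vehicle-treated cultures served as the reference for growth inhibition in a yeast strain carrying DNA damage repair alterations exposed to each compound.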
# [7] = at 5.0 µM (retest, dose inferred, filed as 0.5)
# [8] = at 50.0 µM (retest, dose inferred, filed as 5.0)
SMILES,"growth inhibition [1, 7]","growth inhibition [1, 8]",growth inhibition ([1]; at 50.0 µM),"growth inhibition [2, 7]","growth inhibition [2, 8]",growth inhibition ([2]; at 50.0 µM),"growth inhibition [3, 7]","growth inhibition [3, 8]",growth inhibition ([3]; at 50.0 µM),"growth inhibition [4, 7]","growth inhibition [4, 8]",growth inhibition ([4]; at 50.0 µM),"growth inhibition [5, 7]","growth inhibition [5, 8]",growth inhibition ([5]; at 50.0 µM),"growth inhibition [6, 7]","growth inhibition [6, 8]",growth inhibition ([6]; at 50.0 µM)
CC(C)(C)NC1=NC(C(F)(F)F)(C(F)(F)F)NC(=O)N1,-19%,91% (active),38.9%,-20%,93% (active),40.8%,-52%,88% (active),33.9%,-21%,72% (active),21.3%,-56%,95% (active),70.5% (active),-22%,92% (active),12.4%
CCS(=O)(=O)/C=C/c1ccc2ccccc2n1,-143%,47%,47.3%,-43%,6%,28.9%,-55%,23%,35.2%,-41%,-14%,3.55%,-67%,16%,18.4%,-134%,39%,63.4%
O=C(Nc1ccc(S(=O)(=O)NC2CCCCC2)cc1)OC1CCCCC1,14%,95% (active),92.9% (active),30%,98% (active),93.4% (active),66%,92% (active),94.3% (active),-10%,93% (active),93.7% (active),10%,95% (active),92.3% (active),11%,95% (active),94% (active)
O=c1cccccc1[O-].O=c1cccccc1[O-].O=c1cccccc1[O-].[Sm+3],33%,33%,91.7% (active),19%,19%,92.5% (active),21%,21%,90.5% (active),17%,17%,90.2% (active),11%,11%,93% (active),14%,14%,90.4% (active)
N=C(N)SC1c2ccccc2-c2cc([N+](=O)[O-])ccc21 (centres undefined),29%,98% (active),97.7% (active),13%,98% (active),98.1% (active),22%,98% (active),98.6% (active),14%,98% (active),97.8% (active),11%,99% (active),98% (active),17%,99% (active),98.5% (active)
CCCCCCCCCCCCCCNCc1ccccc1,99% (active),97% (active),98.8% (active),99% (active),98% (active),98.5% (active),99% (active),97% (active),98.2% (active),99% (active),97% (active),97.5% (active),99% (active),97% (active),98.6% (active),99% (active),97% (active),97.5% (active)
CCN(CC)CC(C)(C)C(=O)/C=C/c1ccc(Cl)c(Cl)c1,6%,98% (active),97.9% (active),9%,98% (active),99.2% (active),18%,94% (active),98% (active),4%,97% (active),89.2% (active),1%,98% (active),98.8% (active),8%,97% (active),99% (active)
CCCCSc1n[nH]c(=O)nc1SC,-142%,88% (active),47.1%,-63%,79% (active),48.6%,-57%,83% (active),46.5%,-56%,90% (active),73.8% (active),-64%,87% (active),52.4%,-114%,94% (active),50.9%
O=C1CSC(c2cccc([N+](=O)[O-])c2)N1c1ccc(-c2ccc(-n3c(-c4ccccc4)nc4ccccc4c3=O)cc2)cc1 (centres undefined),-12%,72% (active),25.1%,-2%,36%,59.5%,2%,78% (active),-29.4%,26%,48%,34%,-12%,91% (active),87.8% (active),9%,90% (active),83.2% (active)
Nc1nc(N)c2c(ccc3c2ccn3Cc2cccc([N+](=O)[O-])c2)n1,39%,60%,19.9%,70% (active),90% (active),0.75%,56%,67%,54.4%,38%,53%,57.5%,43%,51%,83.5% (active),29%,46%,14.6%
O=C(O)Cc1nc2ccccc2[nH]1,1%,95% (active),25.9%,9%,70% (active),51.2%,14%,99% (active),2.85%,0%,34%,14.8%,1%,98% (active),-3.2%,2%,99% (active),3.05%
CC1C(c2ccc3c(c2)OCO3)c2cc3c(cc2OC1N1CCOCC1)OCO3 (centres undefined),28%,49%,21.3%,19%,36%,7.3%,17%,38%,-18.1%,25%,27%,3.7%,27%,28%,18.7%,27%,46%,20.3%
COC1C=COC2(C)Oc3c(C)c(O)c4c(O)c(c(C5SCCS5)c(O)c4c3C2=O)NC(=O)C(C)=C/C=C\C(C)C2OC(C)(C)OC(C2C)C(C)C(OC(C)=O)C1C (centres undefined),5%,83% (active),86.7% (active),8%,93% (active),93.6% (active),-2%,36%,90.8% (active),20%,93% (active),90.3% (active),5%,95% (active),83.8% (active),9%,92% (active),87.8% (active)
